# The supplement of paper PMC11732987, “Enantioselective OTUD7B fragment discovery through chemoproteomics screening and high-throughput optimisation” (Communications Chemistry, 2025)
# Values without a mark were called inactive.
# How the values were obtained:
# Experiment in all cases: log2 ratio of Biotin-Ahx-Ub-VS probe labelling (fragment/DMSO); higher = less target engagement (more negative = stronger competition), active = hit call of the paper (q ≤ 0.05, log2 ratio ≤ -1)
# Conditions in all cases: compound concentration: 200 uM; treatment time: 3 h
# [1] = molecular target: T1, USP19 (UniProt O94966)
# T1 sequence (whole entry): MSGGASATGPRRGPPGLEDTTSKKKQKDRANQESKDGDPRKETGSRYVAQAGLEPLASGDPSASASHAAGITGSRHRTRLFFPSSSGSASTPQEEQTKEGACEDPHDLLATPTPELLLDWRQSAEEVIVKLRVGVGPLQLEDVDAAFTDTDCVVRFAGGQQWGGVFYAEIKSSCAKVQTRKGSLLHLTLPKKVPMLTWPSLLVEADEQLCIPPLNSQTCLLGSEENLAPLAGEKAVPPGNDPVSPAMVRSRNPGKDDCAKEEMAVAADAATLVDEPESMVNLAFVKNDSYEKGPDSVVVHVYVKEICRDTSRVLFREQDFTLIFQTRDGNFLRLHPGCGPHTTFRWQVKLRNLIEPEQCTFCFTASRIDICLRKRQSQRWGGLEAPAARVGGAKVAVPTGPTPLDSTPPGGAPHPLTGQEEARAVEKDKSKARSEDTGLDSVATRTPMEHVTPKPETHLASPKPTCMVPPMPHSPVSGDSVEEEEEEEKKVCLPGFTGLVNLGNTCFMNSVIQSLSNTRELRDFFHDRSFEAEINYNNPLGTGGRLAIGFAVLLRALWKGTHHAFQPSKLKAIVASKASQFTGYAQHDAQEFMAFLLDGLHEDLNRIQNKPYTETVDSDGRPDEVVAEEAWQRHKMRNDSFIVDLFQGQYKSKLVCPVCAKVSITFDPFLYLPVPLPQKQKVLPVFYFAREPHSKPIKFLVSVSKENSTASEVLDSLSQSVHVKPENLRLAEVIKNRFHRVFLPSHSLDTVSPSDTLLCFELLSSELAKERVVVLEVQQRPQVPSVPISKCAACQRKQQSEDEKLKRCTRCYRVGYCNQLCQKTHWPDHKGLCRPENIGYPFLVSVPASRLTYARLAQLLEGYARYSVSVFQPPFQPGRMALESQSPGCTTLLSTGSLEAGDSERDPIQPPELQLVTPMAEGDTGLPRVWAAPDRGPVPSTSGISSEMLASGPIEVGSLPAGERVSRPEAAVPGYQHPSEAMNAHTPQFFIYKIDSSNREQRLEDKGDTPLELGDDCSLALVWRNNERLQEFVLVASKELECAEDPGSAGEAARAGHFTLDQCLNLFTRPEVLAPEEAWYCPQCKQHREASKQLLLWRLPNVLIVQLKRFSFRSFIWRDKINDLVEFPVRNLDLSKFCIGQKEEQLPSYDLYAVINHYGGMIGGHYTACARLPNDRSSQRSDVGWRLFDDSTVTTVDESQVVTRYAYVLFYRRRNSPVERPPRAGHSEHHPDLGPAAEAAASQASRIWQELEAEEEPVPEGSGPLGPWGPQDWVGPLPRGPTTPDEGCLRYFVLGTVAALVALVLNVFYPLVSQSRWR
# Procedure, shortened: (§1)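 Triplicate samples of HEK293T lysate, 495 µg each, received fragment at 200 µM or vehicle for 3 h, followed by Biotin-Ahx-Ub-VS (0.5 µM final) for 1 h. After NeutrAvidin enrichment of labelled DUBs and LysC/trypsin digestion, peptides were run by diaPASEF LC-MS/MS. The values are average log2 fragment/vehicle ratios from global-median-normalised Spectronaut label-free quantities, tested by unpaired t-test on proteins having ≥2 unique peptides.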
# [2] = molecular target: USP24 (UniProt Q9UPU5)
# Procedure, shortened: as §1
# [3] = molecular target: T2, USP25 (UniProt Q9UHP3)
# T2 sequence (whole entry): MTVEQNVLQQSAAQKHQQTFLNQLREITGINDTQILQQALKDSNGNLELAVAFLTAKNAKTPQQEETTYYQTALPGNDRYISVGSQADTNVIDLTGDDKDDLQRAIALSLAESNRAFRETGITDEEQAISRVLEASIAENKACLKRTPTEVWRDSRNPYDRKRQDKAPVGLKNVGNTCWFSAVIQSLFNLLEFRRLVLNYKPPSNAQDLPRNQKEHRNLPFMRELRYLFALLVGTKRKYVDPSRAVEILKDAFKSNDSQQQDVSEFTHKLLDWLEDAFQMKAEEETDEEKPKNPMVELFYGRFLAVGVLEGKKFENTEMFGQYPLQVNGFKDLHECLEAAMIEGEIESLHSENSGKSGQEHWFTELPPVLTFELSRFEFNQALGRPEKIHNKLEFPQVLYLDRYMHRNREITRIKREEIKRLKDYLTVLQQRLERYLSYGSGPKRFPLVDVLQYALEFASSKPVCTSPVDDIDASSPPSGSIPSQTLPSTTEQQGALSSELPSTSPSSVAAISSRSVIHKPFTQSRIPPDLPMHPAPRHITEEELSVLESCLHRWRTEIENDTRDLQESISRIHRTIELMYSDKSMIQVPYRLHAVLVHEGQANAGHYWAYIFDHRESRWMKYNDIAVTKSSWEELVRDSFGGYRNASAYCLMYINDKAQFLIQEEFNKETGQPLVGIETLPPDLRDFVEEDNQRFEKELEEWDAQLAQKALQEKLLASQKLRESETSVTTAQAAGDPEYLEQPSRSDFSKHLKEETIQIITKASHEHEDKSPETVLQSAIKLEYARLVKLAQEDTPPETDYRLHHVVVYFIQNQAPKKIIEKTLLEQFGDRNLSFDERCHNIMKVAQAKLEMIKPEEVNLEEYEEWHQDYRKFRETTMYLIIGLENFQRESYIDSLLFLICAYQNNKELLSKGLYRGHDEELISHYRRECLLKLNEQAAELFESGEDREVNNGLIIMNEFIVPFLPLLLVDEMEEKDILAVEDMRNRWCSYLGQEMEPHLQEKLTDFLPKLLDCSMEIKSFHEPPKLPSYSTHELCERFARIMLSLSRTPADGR
# Procedure, shortened: as §1
# [4] = molecular target: T3, USP28 (UniProt Q96RU2)
# T3 sequence (whole entry): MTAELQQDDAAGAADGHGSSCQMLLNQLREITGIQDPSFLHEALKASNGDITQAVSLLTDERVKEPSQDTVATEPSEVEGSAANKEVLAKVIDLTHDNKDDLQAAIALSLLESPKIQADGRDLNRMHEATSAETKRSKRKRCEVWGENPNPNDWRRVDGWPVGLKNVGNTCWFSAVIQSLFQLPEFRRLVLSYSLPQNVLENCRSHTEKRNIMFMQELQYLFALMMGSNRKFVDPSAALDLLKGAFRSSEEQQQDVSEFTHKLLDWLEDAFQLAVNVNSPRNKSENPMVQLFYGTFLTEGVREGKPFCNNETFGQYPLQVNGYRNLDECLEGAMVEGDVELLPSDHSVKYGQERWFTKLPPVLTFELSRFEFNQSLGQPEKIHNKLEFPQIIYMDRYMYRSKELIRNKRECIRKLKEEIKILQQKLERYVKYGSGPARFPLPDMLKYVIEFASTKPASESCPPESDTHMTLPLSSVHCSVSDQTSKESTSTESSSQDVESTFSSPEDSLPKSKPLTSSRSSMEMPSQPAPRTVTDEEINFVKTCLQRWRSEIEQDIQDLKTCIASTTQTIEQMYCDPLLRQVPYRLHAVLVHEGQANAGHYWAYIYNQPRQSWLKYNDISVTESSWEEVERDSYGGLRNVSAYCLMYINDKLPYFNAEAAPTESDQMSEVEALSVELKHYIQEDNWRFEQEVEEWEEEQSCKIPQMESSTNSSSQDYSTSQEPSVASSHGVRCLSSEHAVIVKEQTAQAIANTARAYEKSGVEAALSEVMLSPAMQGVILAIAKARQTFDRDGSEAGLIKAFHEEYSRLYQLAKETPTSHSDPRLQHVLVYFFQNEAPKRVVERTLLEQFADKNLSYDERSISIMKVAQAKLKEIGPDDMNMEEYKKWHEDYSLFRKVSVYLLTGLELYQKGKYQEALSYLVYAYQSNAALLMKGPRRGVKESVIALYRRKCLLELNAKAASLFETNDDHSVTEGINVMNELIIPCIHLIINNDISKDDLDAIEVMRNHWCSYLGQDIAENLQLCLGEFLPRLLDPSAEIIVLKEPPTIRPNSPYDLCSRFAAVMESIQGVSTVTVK
# Procedure, shortened: as §1
# Sequence of USP24 (Q9UPU5 whole entry): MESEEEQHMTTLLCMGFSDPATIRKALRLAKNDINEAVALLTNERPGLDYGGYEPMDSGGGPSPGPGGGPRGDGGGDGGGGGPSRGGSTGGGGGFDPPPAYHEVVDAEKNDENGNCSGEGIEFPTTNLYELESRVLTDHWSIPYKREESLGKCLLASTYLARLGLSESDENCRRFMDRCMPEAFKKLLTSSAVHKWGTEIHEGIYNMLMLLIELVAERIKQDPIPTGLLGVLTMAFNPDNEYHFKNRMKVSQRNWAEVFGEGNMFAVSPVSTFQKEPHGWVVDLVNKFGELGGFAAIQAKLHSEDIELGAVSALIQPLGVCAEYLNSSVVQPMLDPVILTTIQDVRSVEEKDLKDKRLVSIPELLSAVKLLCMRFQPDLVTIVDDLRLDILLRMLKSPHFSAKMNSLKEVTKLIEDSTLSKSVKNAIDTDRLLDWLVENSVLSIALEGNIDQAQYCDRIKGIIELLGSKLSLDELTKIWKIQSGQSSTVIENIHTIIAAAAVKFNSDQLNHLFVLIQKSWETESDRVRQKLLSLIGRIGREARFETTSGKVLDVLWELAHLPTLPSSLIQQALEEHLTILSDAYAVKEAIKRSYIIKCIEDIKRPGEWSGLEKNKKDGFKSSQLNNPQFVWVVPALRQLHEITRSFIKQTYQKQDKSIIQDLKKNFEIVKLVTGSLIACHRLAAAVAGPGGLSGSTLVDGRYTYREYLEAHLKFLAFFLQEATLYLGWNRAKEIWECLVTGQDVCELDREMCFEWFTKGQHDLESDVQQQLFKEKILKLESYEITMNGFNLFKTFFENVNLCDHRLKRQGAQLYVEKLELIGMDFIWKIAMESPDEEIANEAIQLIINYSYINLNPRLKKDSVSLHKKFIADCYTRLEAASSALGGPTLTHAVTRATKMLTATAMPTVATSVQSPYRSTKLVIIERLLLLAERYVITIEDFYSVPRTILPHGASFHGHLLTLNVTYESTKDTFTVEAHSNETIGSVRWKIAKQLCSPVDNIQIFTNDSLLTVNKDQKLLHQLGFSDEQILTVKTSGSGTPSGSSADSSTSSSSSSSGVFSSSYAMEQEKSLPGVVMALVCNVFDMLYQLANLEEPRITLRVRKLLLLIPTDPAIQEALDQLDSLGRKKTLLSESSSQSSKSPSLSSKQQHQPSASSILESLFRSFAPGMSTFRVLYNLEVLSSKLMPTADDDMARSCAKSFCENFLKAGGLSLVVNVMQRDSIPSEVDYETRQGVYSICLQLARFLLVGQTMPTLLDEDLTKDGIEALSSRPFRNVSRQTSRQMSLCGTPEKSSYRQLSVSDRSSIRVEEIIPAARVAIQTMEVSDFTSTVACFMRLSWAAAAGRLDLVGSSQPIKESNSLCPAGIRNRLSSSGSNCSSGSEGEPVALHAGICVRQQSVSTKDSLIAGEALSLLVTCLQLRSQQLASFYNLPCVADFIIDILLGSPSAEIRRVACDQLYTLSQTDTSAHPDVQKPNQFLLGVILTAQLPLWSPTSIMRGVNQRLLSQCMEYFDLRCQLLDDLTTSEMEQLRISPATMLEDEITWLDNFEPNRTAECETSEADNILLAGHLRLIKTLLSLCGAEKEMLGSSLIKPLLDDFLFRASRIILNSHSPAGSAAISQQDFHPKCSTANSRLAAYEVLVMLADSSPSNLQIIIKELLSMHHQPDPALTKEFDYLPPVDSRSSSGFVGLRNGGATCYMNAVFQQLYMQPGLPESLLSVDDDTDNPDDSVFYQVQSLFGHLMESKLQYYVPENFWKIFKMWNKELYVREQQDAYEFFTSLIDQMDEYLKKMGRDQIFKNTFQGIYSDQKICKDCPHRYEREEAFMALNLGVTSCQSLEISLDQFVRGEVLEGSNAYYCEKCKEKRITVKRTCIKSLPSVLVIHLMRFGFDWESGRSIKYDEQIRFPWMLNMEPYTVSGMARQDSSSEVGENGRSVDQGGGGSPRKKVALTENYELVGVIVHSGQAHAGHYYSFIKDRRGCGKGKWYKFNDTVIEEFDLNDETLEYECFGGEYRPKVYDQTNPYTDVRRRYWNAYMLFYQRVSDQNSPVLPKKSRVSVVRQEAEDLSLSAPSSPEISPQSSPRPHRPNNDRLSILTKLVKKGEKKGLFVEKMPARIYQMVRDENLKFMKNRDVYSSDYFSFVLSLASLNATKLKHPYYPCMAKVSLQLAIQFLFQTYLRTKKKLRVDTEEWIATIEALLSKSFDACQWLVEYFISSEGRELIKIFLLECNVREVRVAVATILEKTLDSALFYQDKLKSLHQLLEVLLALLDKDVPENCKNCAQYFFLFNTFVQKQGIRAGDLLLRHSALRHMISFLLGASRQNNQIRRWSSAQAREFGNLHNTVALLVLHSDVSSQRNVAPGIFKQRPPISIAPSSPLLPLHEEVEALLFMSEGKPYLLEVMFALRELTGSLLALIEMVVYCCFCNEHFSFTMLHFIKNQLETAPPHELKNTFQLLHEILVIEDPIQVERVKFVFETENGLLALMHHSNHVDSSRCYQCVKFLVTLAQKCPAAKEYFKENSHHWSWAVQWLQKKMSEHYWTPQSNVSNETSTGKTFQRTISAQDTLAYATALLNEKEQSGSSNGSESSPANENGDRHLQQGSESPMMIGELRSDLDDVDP
structure (smiles),measurement,setting,value
O=C(CCl)N1CCN(c2nc3ccccc3o2)CC1,log2 ratio of Biotin-Ahx-Ub-VS probe labelling,[1],-0.702
same,log2 ratio of Biotin-Ahx-Ub-VS probe labelling,[2],-1.3 (active)
same,log2 ratio of Biotin-Ahx-Ub-VS probe labelling,[3],-0.53
same,log2 ratio of Biotin-Ahx-Ub-VS probe labelling,[4],-0.6
